# HT1080 IDH1KD tx: kills HT-1080 cells with IDH1 knockdown | HT-1080 IDH1 knockdown viability, ATP luminescence, 48 h | AID 686971 | hit rate 2% among 360,000 | Potency, µM (doses to about 46.1 µM), without a hit: top-dose activity, negative = toxicity, actives largely listed as cytotoxic;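 note: 0% = DMSO wells and -100% = cell-free medium wells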
#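 Cytotoxicity counter-line: IDH1KD HT-1080, 48 h, CellTiter-Glo. Curves classed by r2, magnitude and activity.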
# KB-V1 MDR tox: KB-V1 MDR subline cytotoxicity; KB-V1 MDR cells viability, CellTiter-Glo, 72 h; hit rate 3.4% among 400,000; AID 1347076; Potency, µM (doses to about 46.1 µM), usual class: cytotoxic; note: nearly all actives have a fitted effect of over 60% in size
#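 Readout: CellTiter-Glo luminescence, 10 min after addition. Cells: KB-V1 MDR subline, 72 h at 37 degrees C with compound. Analysis: corrected, normalized data fitted to concentration-effect curves.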
# DT40 TDP1 no CPT: qHTS for Inhibitors of human tyrosyl-DNA phosphodiesterase 1 (TDP1): qHTS in cells in absence of CPT; Potency, µM (highest dose often 46.2 µM), without a hit: at the top dose activity change, negative = growth inhibition, actives largely listed as inhibitors; hit rate 15% among 420,000; DT40 Tdp1-/- hTDP1 cells, no CPT, ATP luminescence, 48 h; note: nearly all actives have a fitted effect of over 55% in size
#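 Growth of hTDP1-complemented DT40 Tdp1-knockout cells is measured by ATP luminescence after at least 48 hr compound exposure at 37 °C, with DMSO substituting for the 20 nM CPT used in the parallel screen.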
# DT40 TDP1 CPT: DT40-hTDP1 cell growth loss with CPT. Potency, µM (top dose mostly 46.2 µM), inactives show at the highest dose activity change, negative = growth inhibition, usual class: inhibitors. chicken DT40 Tdp1-/-;hTDP1 cells + 20 nM CPT, ATP luminescence, 48 h. AID 686979. hit rate 12% among 420,000; note: nearly all actives have a fitted effect of over 55% in size
#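 Chicken DT40 Tdp1-/- cells complemented with human TDP1, 400 cells/well, exposed to compounds plus 20 nM camptothecin for at least 48 h at 37 C; viability read as ATP content by CellTiter-Glo luminescence.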
# KB-3-1 cytotox: kills parental KB-3-1 adenocarcinoma cells. KB-3-1 viability, CellTiter-Glo ATP luminescence, 72 h. Potency, µM (series often up to 46.1 µM), actives largely listed as cytotoxic. hit rate 1.4% among 400,000. AID 1347075; note: nearly all actives have a fitted effect of over 60% in size
#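 Screening of KB-3-1 cells (DMEM, 10% FBS, phenol-red free) ran from lowest to highest compound concentration; after 72 h at 37 °C viability was read luminescently and curves fitted.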
# HT1080NT lethal: kills 2HG-producing HT-1080-NT fibrosarcoma cells | HT-1080-NT fibrosarcoma viability, CellTiter-Glo ATP luminescence, 48 h | Potency, µM (doses to about 46.1 µM), for the others: at the highest dose activity, negative = less viability, most hits filed as cytotoxic | hit rate 1.6% among 360,000;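 note: NT is the 2HG producing partner of a matched IDH1 knockdown line; 0% = DMSO-treated cells and -100% = media-only wells without cells; nearly all actives have a fitted effect of over 55% in size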
#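 Fibrosarcoma NT cells, 750 per well in 5% FBS RPMI, were exposed to compound for 48 hours. Viability: CellTiter-Glo luminescence.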
# * marks the source's active call; other numbers are inactive results; i = inactive; ? = inconclusive; . = not tested or not shown; [ ] = dose if it differs, or a comment. A selection: hits, their analogues and other compounds. The true share with any hit is near 19%. Calls come from the whole dose curve; as a rule, active = well fitted curve in the direction sought with a large enough effect; inconclusive = small, poorly fitted or top-dose-only effect, or another doubt; inactive = no such curve, though single readings can be large; an effect the other way counts as inactive or inconclusive. Unless noted, % is set by controls: 0 for no effect and ±100 for the full control effect; potency is the fitted concentration of half-maximal effect.
SMILES,HT1080 IDH1KD tx,KB-V1 MDR tox,DT40 TDP1 no CPT,DT40 TDP1 CPT,KB-3-1 cytotox,HT1080NT lethal
Cc1cccc(-c2nc3scc(CCNS(=O)(=O)c4ccc5c(c4)OCCO5)n3n2)c1,.,.,?,23µM*,.,.
COc1ccc(C=NNC(=O)CCCC(=O)NN=Cc2ccc(OC)c(O)c2)cc1O,14%,i,-4%,11%,i,14%
COCc1cc(CN2CCN(CCc3ccccc3)C(CCO)C2)ccc1OC (configuration not stated),0%,i,?,1%,i,5%
CCN(c1ccccc1)S(=O)(=O)c1cccc(C(=O)N2CCN(S(=O)(=O)c3ccccc3)CC2)c1,6%,?,?,?,i,2%
CC(=O)NCCNC(=O)C1Cc2c(-c3cccc(NC(C)=O)c3)ccnc2O1 (configuration not stated),27%,i,1%,0%,i,?
CC1CCN(c2nc3c(N)ncnc3n2[C@@H]2O[C@H](CO)[C@@H](O)[C@H]2O)CC1,-3%,i,-6%,-8%,i,-5%
CCCNC(=O)C1CC(=O)N(c2ccc(OCc3ccc(F)cc3)cc2)C1 (configuration not stated),-19%,i,-26%,-24%,i,-4%
O=C1CC(Sc2ccc(Cl)cc2)C(=O)N1Cc1ccncc1 (configuration not stated),-7%,i,18µM*,23µM*,i,-9%
COc1ccc(-c2ccc3c(c2)[C@@H]2C[C@H](N(C)C(=O)C(C)(C)C)[C@H]([C@H](C)O)C(=O)N2CC3)cc1,-1%,i,?,?,i,-7%
COc1ccc(OC)c(/C=N/N2CCN(c3ccc(Cl)cc3)CC2)c1,-7%,i,?,?,i,-3%
CC(C)(C)OC(=O)CNC(=O)c1nc[nH]c1C(=O)NCc1ccc(CNC(=O)OC(C)(C)C)cc1,1%,i,15µM*,18µM*,?,-6%
Cc1cccc(-c2c3c(=O)n(C)c(=O)n(C)c3c3nnc4ccccc4n23)c1,11%,?,6.5µM*,?,i,10%
Cc1cc(=O)[nH]c2nnc(SCc3ccc(F)cc3)n12,.,.,2%,4%,.,.
C1=Nc2c(Nc3ccccc3)ncnc2Oc2ccccc21,?,?,10µM*,9.2µM*,i,?
CCc1cc(C(=O)N2CCCC(C(=O)c3ccc(Oc4ccccc4)cc3)C2)n(C)n1 (configuration not stated),?,i,15µM*,10µM*,?,-16%
O=C(c1cn(-c2ccccc2)nc1-c1cccs1)N1CCN(c2ccccn2)CC1,-14%,?,21µM*,?,?,-5%
Cc1noc(C)c1COC(=O)c1ccc(N(C)C)cc1,3%,4.1µM*,4%,0%,?,16%
Cc1ccc(Cn2nnc3c(=O)[nH]c(C4CCN(S(=O)(=O)c5ccccc5F)CC4)nc32)cc1,?,i,0%,-4%,i,?
O=C1c2ccccc2OC2(C=Cc3ccccc3O2)N1Cc1ccccc1 (configuration not stated),18µM*,4.1µM*,18µM*,4.6µM*,?,?
O=C(/C=C/c1ccc(O)cc1)c1cccs1,.,.,24µM*,24µM*,.,.
O=C(/C=C\c1ccco1)Oc1cccc2cccnc12,15µM*,i,0.65µM*,0.58µM*,?,?
O=C1Nc2cc(C(=O)NCCCN3CCOCC3)ccc2S/C1=C/c1cccc(Cl)c1,6%,i,?,?,i,11%
CS(=O)(=O)c1ccccc1-c1csc(N2CCC(C(N)=O)CC2)n1,.,i,.,.,i,.
c1cncc(-c2nc(N3CCCCCC3)c3ccccc3n2)c1,-13%,4.1µM*,?,?,i,-8%
O=C(CN1CCCCCC1)Nc1ccc(Br)cc1,-7%,?,-18%,2%,i,1%
SMILES,HT1080 IDH1KD tx,KB-V1 MDR tox,DT40 TDP1 no CPT,DT40 TDP1 CPT,KB-3-1 cytotox,HT1080NT lethal
Cc1cc(CN2CCN(CCC#N)CC2)c(O)c(C2(C)CCCCC2)c1,-4%,i,21µM*,16µM*,i,-1%
O=C(OC(C(=O)NC1CCCC1)c1ccccn1)c1cccs1 (configuration not stated),0%,i,7%,2%,i,0%
CC(C)(C)c1ccc(OCC(=O)NCC(c2cccs2)N2CCOCC2)cc1 (configuration not stated),-27%,i,?,?,i,-4%
CC(C)Nc1ncnc2ccc(Br)cc12,-22%,?,4.1µM*,4.1µM*,i,-10%
CCOC(=O)[C@]12CCC=C1N(Cc1ccc(Cl)cc1Cl)C(=O)[C@H](CC(=O)NCC13CC4CC(CC(C4)C1)C3)C2,-9%,i,21µM*,?,?,-2%
CCn1c(C)nc2cc(C(=O)N/N=C/c3ccc(OC)c(O)c3)ccc21,19%,i,9%,-17%,i,29%
COc1ccc2c(=O)c(-c3ccccc3C)c(C)oc2c1,-6%,i,13µM*,?,i,-4%
CCC1CCCCN1C(=O)NC(=O)c1ccccc1 (configuration not stated),13%,i,10%,30%,i,0%
CCOC(=O)c1c(C)[nH]c(C(=O)OCC(O)=C(C#N)c2nc3ccccc3[nH]2)c1C,?,?,?,?,i,?
CC(NC(=O)CN1C(=O)NC2(CCc3ccccc32)C1=O)c1ccc2c(c1)OCCO2 (configuration not stated),1%,i,5%,-3%,i,11%
CCCCC(=O)N(C)c1c(CC)nc2c(OCCOC)cccn12,29%,i,0%,-14%,i,22%
Cc1[nH]c2ccccc2c1/C=C/c1nc2ccccc2c(=O)n1-c1cccc([N+](=O)[O-])c1,?,?,18µM*,?,i,?
COc1cccc(NC(=O)/C=C/c2ccc([N+](=O)[O-])cc2)c1,-15%,i,-26%,-9%,?,-17%
COc1ccc(N2CCN(C(=O)CCCn3c(=S)[nH]c4cc5c(cc4c3=O)OCO5)CC2)cc1,-8%,i,-6%,-20%,i,0%
COc1cc2c(cc1OC)C(C)N(C(=O)c1ccc(Cl)c(S(=O)(=O)N3CCCCC3)c1)CC2 (configuration not stated),-19%,i,10µM*,21µM*,12µM*,-23%

# Compound activity deposited in PubChem by National Center for Advancing Translational Sciences (NCATS).
